IL-1B inflam inh – inflammasome signaling inhibition, IL-1 beta readout | activity change, % at 57.5 µM | AID 743279 | THP-1 LPS/ATP IL-1B secretion, AlphaLISA, 16 h; hits give low values | 360,000 tested, 4.7% active; in the data active means activity change below about -50%; inconclusive means mostly about -30% to -49%
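Secreted IL-1B measured by AlphaLISA bead assay after 16 h compound exposure of THP-1 cells; compounds (final up to 57.5 uM) added 1 h before LPS (250 ng/mL) and ATP (1.25 mM) stimulation; lower signal means less secretion.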
HT1080-NT tox – kills 2HG-producing HT-1080-NT fibrosarcoma cells | 360,000 tested, 1.6% active | HT-1080-NT fibrosarcoma viability, CellTiter-Glo ATP luminescence, 48 h | Potency, µM (highest dose often 46.1 µM), for the others: top-dose activity, negative = less viability, actives largely listed as cytotoxic | AID 686970;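 further: NT is the 2HG producing partner of a matched IDH1 knockdown line; potency means the concentration at half of the fitted maximal effect; 0% = DMSO-treated cells and -100% = media-only wells without cells; nearly all actives have a fitted effect of over 55% in size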
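Viability by CellTiter-Glo luminescence after 48 h compound exposure at 37C of HT-1080-NT cells (750/well, RPMI, 5% FBS). % activity scaled between DMSO wells and medium-only wells, then curve-fitted and categorized by curve class.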
HT1080 IDH1KD tx – toxicity to HT-1080 IDH1 knockdown cells (counter line); AID 686971; 360,000 tested, 2% active; Potency, µM (doses to about 46.1 µM), inactives show at the top dose activity, negative = toxicity, usual class: cytotoxic; HT-1080 IDH1 knockdown viability, ATP luminescence, 48 h;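 further: potency means the concentration at half of the fitted maximal effect; 0% = DMSO wells and -100% = cell-free medium wells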
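Knockdown cells (IDH1KD HT-1080) received compounds 2 h after plating at 750 cells/well and were kept 48 h at 37 °C in 5% FBS RPMI. A CellTiter-Glo luminescence read gave % activity for curve fitting.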
TDP1 cell noCPT – qHTS for Inhibitors of human tyrosyl-DNA phosphodiesterase 1 (TDP1): qHTS in cells in absence of CPT; 420,000 tested, 15% active; DT40 Tdp1-/- hTDP1 cells, no CPT, ATP luminescence, 48 h; Potency, µM (titrated, usually from 46.2 µM), for the others: at the top dose activity change, negative = growth inhibition, usual class: inhibitors; further: potency means the concentration at half of the fitted maximal effect; nearly all actives have a fitted effect of over 55% in size
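DT40 Tdp1-/-;hTDP1 cells, no CPT (DMSO vehicle only), 400 cells/well; compounds pin-transferred; ≥48 hr, 37 °C; CellTiter-Glo 30 min RT dark, luminescence read.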
TDP1 cell CPT – growth inhibition of DT40 Tdp1-/-;hTDP1 cells with camptothecin (screen for TDP1 inhibitors). AID 686979. 420,000 tested, 12% active. chicken DT40 Tdp1-/-;hTDP1 cells + 20 nM CPT, ATP luminescence, 48 h. Potency, µM (titrated, usually from 46.2 µM), inactives show at the top dose activity change, negative = growth inhibition, actives largely listed as inhibitors; further: potency means the concentration at half of the fitted maximal effect; nearly all actives have a fitted effect of over 55% in size
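Chicken DT40 Tdp1-/- cells stably complemented with human TDP1 were seeded at 400 cells/well in medium containing 20 nM camptothecin, exposed to pin-transferred compounds, and grown at 37 °C for at least 48 hr. Viability was read as ATP luminescence.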
An asterisk follows results filed as active; ? = inconclusive; / = no result shown. Only some compounds are listed: those with a hit (about 19% of all), similar ones and a draw of the others. Unless noted, the call rests on the fitted dose curve; in most records, active means well fitted curve in the direction sought with a large enough effect; inconclusive means small, poorly fitted or top-dose-only effect, or another doubt; inactive means no such curve, though single readings can be large; an effect the other way counts as inactive or inconclusive. Unless noted, on the % scale 0 is the no-effect control and ±100 the full control effect.

SMILES | IL-1B inflam inh | HT1080-NT tox | HT1080 IDH1KD tx | TDP1 cell noCPT | TDP1 cell CPT
O=C(CNC(=S)N(Cc1ccccc1F)C1CCCCC1)NCC1CCCO1 (stereo unspecified) | -68* | -3% | 1% | ? | ?
O=C(Cc1ccc(F)cc1)N1CCC(N2CCC(C(=O)N3CCOCC3)CC2)CC1 | 4 | 5% | -2% | -13% | 0%
CC(=O)N1CCN(S(=O)(=O)c2cccc(C(=O)NCc3ccc(F)cc3)c2)CC1 | 35 | 4% | 0% | ? | 6%
CCOC(=O)c1c(NC(=O)C2C3C=CC(C3)C2(C)C(=O)O)sc2c1CCCC2 (stereo unspecified) | 16 | -15% | 2% | 18µM* | 13µM*
O=C(N/N=C/c1ccc([N+](=O)[O-])o1)c1cn(-c2ccccc2)nc1-c1ccc(Cl)cc1 | 5 | 2% | 2% | ? | ?
CCOc1ccc(CCNC(=O)Cn2ncn3c(cc4ccccc43)c2=O)cc1OCC | / | / | / | -26% | -10%
CC(C)CCNC(=O)Cc1ccc(Nc2nc(=S)[nH]c3ccccc23)cc1 | -65* | -4% | 2% | ? | -18%
COc1cc2c(cc1OC)[C@@H](NC(=O)CCc1ccccc1)[C@H](OCc1ccccc1)C2 | -21 | 0% | -12% | ? | 10µM*
COc1ccc(NC(=O)c2ccc(-c3ccc([N+](=O)[O-])cc3)o2)cc1OC | -76* | 3% | 2% | 16µM* | 13µM*
CCOC(=O)c1cnc2c(ccc3ccccc32)c1Nc1ccccc1OCC | / | / | / | -3% | 8%
COc1ccc(N2CCN(C(CNC(=O)c3ccc4c(c3)OCO4)c3ccco3)CC2)cc1 (stereo unspecified) | -5 | -12% | -14% | ? | ?
Cc1ccc(-n2ncc(C(=O)N3CCN(C(=O)c4ccco4)CC3)c2C2CCN(C(=O)OC(C)(C)C)CC2)cc1C | -5 | -2% | 9% | 8% | -8%
Cc1ncoc1C(=O)N1CCCC(C(=O)Nc2cccc(-c3ccc(F)cc3)c2)C1 (stereo unspecified) | -9 | -5% | -2% | 18µM* | ?
O=C(Nc1cccc(OC(F)(F)F)c1)c1ccc(-c2cccnc2)c2ccoc12 | -5 | -20% | 20% | ? | ?
COc1ccc(S(=O)(=O)N2CCN(C/C=C/c3ccccc3)CC2)cc1F | -65* | -8% | -3% | ? | 2%
COc1cccc(-c2nn(-c3ccccc3)cc2CN(C)C(C)c2ccon2)c1 (stereo unspecified) | 30 | -2% | -5% | ? | ?
C=CCN(Cc1cccs1)C(=O)COc1ccc2c(c1)OCO2 | ? | -1% | 8% | ? | -29%
COc1cccc(NC(=O)CSc2nc3cc(OC)c(OC)cc3c3nc(-c4ccccc4)nn23)c1 | / | / | / | -25% | 6%
c1ccc(-c2cn(-c3ccccc3)c3ncnc(NCCCN4CCOCC4)c23)cc1 | -86* | ? | ? | ? | ?
CCOC(=O)C1(Cc2ccccc2)CCN(Cc2nccn2CC)CC1 | 0 | -12% | -18% | ? | ?
O=C1[C@H]2[C@@H](c3ccc(C(F)(F)F)cc3)N[C@]3(CCCN(CC4CCCCC4)C3=O)[C@H]2C(=O)N1Cc1ccccc1 | -29 | ? | ? | 23µM* | 23µM*
CCOC(=O)N1C2=NC(C(=O)OC)=C(C(=O)OC)[C@@H]3N(Cc4ccccc4)c4ccccc4[C@]23C[C@H]1C(=O)OC | 18 | 6% | 9% | ? | 18µM*
CCCCn1c(CN(Cc2ccccc2)Cc2ccccc2)nc2c1c(=O)n(C)c(=O)n2C | -1 | -1% | 1% | 18µM* | 13µM*
CCCn1nc([N+](=O)[O-])c(C(C#N)c2nc3ccccc3s2)c(Cl)c1=O (stereo unspecified) | -102* | 2.8µM* | 1.1µM* | 16µM* | 18µM*
CCSc1nnc(NS(=O)(=O)c2ccc(C)cc2)s1 | 7 | -1% | 1% | -16% | -21%
SMILES | IL-1B inflam inh | HT1080-NT tox | HT1080 IDH1KD tx | TDP1 cell noCPT | TDP1 cell CPT
COC(=O)c1c(NC(=O)COc2ccc(OC)cc2)sc2c1CCC(C)C2 (stereo unspecified) | / | / | / | 7.3µM* | ?
O=C(CN1C(=O)c2cccnc2Oc2ccc(Cl)cc21)Nc1cccc(C(F)(F)F)c1 | / | / | / | 18µM* | ?
CC1CCN(C(=O)C(C)OC(=O)c2ccc(S(C)(=O)=O)c([N+](=O)[O-])c2)CC1 (stereo unspecified) | / | / | / | 2.2µM* | 0.89µM*
C=CC(C)(C)c1[nH]cnc1/C=C1\NC(=O)C(C(C)C)NC1=O (stereo unspecified) | 30 | ? | -30% | 16µM* | 12µM*
O=C(c1cnc2n(c1=O)CCS2)N(C1CCCCC1)C1CCCCC1 | 17 | 13% | 2% | 23µM* | ?
COc1ccccc1NC(=S)N1CCN(c2cccc(C)c2C)CC1 | ? | -28% | -18% | 2.3µM* | 5.2µM*
OC(CNCc1ccccc1)(c1ccc(F)cc1)c1ccc(F)cc1 | ? | -27% | -23% | 18µM* | ?
Cc1cccc2cc(C#N)c(NCCNC(=O)COc3ccccc3)nc12 | -4 | -3% | -4% | ? | ?
CCN1C(=O)[C@H]2[C@@H](c3ccc(Cl)cc3)N3C(=O)CN(CC4CC4)C(=O)[C@@]3(Cc3ccccc3)[C@H]2C1=O | -2 | 3% | 16% | -3% | -8%
Cc1cc(=O)oc(C)c1C(=O)Nc1cccc(F)c1 | 0 | 0% | -2% | ? | 0%
COc1ccc(CN2CCNC(=O)C2CC(=O)NCCN2CCCCC2=O)c(F)c1 (stereo unspecified) | 9 | -7% | -1% | 1% | -16%

Source: PubChem BioAssay (National Center for Advancing Translational Sciences (NCATS))
